# Compound activity as filed in PubChem.
# MITF primary: human MITF inhibition, primary screen. inhibition, % at 2.6 µM. hit rate 0.91% among 650,000. AlphaScreen MITF homodimerization, bead proximity signal. O75030; in the data active means inhibition above about 50%
# GPR151 ag: human GPR151 activation; Q8TDV0; PathHunter beta-arrestin GPR151 cells, luminescence; activation, % at 11.2 µM; hit rate 1% among 650,000; AID 1508602; in the data active means activation above about 4.9%
# Target sequence (Q8TDV0 whole entry, looked up): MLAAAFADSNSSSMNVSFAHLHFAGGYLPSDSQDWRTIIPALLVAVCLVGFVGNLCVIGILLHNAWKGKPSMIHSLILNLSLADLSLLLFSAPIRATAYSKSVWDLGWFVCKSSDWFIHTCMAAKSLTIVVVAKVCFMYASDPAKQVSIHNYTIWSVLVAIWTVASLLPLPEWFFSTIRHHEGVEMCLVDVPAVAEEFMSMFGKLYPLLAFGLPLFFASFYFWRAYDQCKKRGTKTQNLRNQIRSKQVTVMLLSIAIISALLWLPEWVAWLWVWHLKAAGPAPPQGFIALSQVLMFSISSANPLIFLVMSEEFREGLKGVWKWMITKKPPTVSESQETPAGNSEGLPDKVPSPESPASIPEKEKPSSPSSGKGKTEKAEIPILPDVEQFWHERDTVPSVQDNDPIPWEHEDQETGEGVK
# TEAD-YAP inh: TEAD-YAP interaction inhibition. HEK-TIYL cells, TEAD-Gal4/YAP UAS-luciferase luminescence. inhibition, % at 9.12 µM. hit rate 1.4% among 640,000. AID 1259422; in the data active means inhibition above about 32%
# FBW7 activator: human FBW7 E3 ligase activation, primary screen | AlphaScreen FBW7–phospho-cyclin E peptide binding, activator screen | normalized activity (activation), % at 26.1 µM | hit rate 0.13% among 650,000 | AID 1259310; in the data active means normalized activity above about 1.9%;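 further: purified mutant Fbw7 with reduced substrate affinity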
# GPR151 conf act: human GPR151 activation, confirmation screen; 6,700 tested, under 10 active; shares compounds with GPR151 ag; GPR151 PathHunter beta-arrestin cells, luminescence, 90 min; % of EA-reagent control over plate median; activation, % at 11.2 µM; AID 1508609;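 active means mean percent activation across replicates above the confirmation screen cutoff of 4.91%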
# GPR119 ag: GPR119 activation, counter-screen for GPR151 activators | shares compounds with GPR151 ag | GPR119 PathHunter beta-arrestin cells, luminescence, 90 min; 0 = compound-well median, 100 = enzyme-acceptor control | activation, % at 11.2 µM | hit rate 0.3% among 6,700;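 active means mean percent activation in the counterscreen above 29.09%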;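 further: counterscreen on off-target GPR119 to flag nonselective hits from the GPR151 activator screen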
# Numbers stand for hits; 0 = inactive; - = no result shown; ! = repeats disagree. Sampled rows, rich in hits. Any-hit rate of the full collection: about 3.5%.
SMILES,MITF primary,GPR151 ag,TEAD-YAP inh,FBW7 activator,GPR151 conf act,GPR119 ag
O=C1NC(=O)c2cc(NC(=O)C3CC3)ccc21,0,5.2,0,0,0,0
C=CCNCCOc1cc(C(C)C)ccc1C,0,0,0,0,-,-
N#C/C(=C\c1ccc2c(c1)OCO2)C(=O)Nc1ccc(Cl)c([N+](=O)[O-])c1,0,6.0,0,0,0,0
Cc1[nH]c2ccccc2c1/C=N/NC(=O)c1cccnc1,0,5.2,0,0,0,0
c1ccc(SCc2nnc3n2CCCCC3)cc1,0,5.0,0,0,0,0
CCOC(=O)c1cnc(SC2CC(=O)N(c3cccc(F)c3)C2=O)nc1N (stereo not drawn),0,7.5,0,0,0,0
CCOc1ccc(NC(=O)C2=CCN(S(=O)(=O)c3ccccc3)CC2)cc1,0,5.4,0,0,0,0
CC(C)(c1ccccc1)c1ccc(OC(=O)Nc2ccc(Cl)c(Cl)c2)cc1,0,5.4,0,0,0,0
COc1ccc(NC(=O)COc2ccc(-c3ccccc3)cc2)c([N+](=O)[O-])c1,0,0,0,0,-,-
C=CCOC(=O)C1=C(C)OC(N)=C(C#N)C1c1ccccc1OC (stereo not drawn),0,0,0,0,-,-
COc1cc(/C=C2\N=C(c3ccccc3F)OC2=O)ccc1OCc1ccc(Cl)cc1,0,0,0,0,-,-
O=C(CC1S/C(=N/N=C2\CSC(=O)N2)NC1=O)Nc1ccc(Cl)cc1 (stereo not drawn),0,0,0,0,-,-
O=C(O)c1nn2c(c1Br)NC(c1ccccc1)CC2C(F)(F)F (stereo not drawn),0,7.2,0,0,0,0
Clc1ccccc1Nc1ncnc2ccc(Br)cc12,0,0,0,0,-,-
COc1ccccc1C(=O)Nc1ccc(I)cc1Cl,0,7.2,0,0,0,0
CCOC(=O)c1[nH]c(C)c(C(=O)c2c(F)cccc2Cl)c1C,0,0,0,0,-,-
CCOCCOC(=O)C1=C(C)NC2=C(C(=O)CC(c3cccs3)C2)C1c1cccs1 (stereo not drawn),0,0,0,0,-,-
CC(C)c1ccc(NC(=O)C(c2ccccc2)N(C)C(=O)c2ccc(=O)[nH]c2)cc1 (stereo not drawn),0,8.7,0,0,0,0
N#CC1=C2SCC(O)(c3ccccc3)N2C(=O)CC1c1ccccc1F (stereo not drawn),0,0,0,0,-,-
COC(=O)c1ccc2nc(NC(=O)c3cc(Cl)ccc3Cl)sc2c1,0,0,0,0,-,-
CC1(C)CC(NC(=S)Nc2ccccc2F)CC(C)(C)N1,0,8.3,0,0,0,0
CCOC(=O)C1=C(C)NC2=C(C(=O)CCC2)C1c1ccc2c(c1)OCO2 (stereo not drawn),0,0,0,0,-,-
CCOc1ccc(NC(=O)CN2CCN(CC)C(=O)C2=O)cc1,0,0,0,0,-,-
Cc1ccc(NC(=O)C2C3C=CC4(O3)C2C(=O)N(CCC2=CCCCC2)C4C(=O)NC2CCCCC2)cc1Cl (stereo not drawn),0,5.8,0,0,0,0
O=C(Nc1ccccc1Cl)c1ccccc1[N+](=O)[O-],0,0,0,0,-,-
SMILES,MITF primary,GPR151 ag,TEAD-YAP inh,FBW7 activator,GPR151 conf act,GPR119 ag
CCOc1ccc(-c2[nH]nc3c2C(c2ccsc2)C(C#N)=C(N)O3)cc1 (stereo not drawn),0,0,0,0,-,-
O=C(O)c1ccc2c(c1)C(=O)N(c1ccccc1[N+](=O)[O-])C2=O,0,0,0,0,-,-
COc1cc([N+](=O)[O-])ccc1NC(=O)Nc1ccc(Cl)cc1F,0,6.2,0,0,0,0
CC(C)[C@@H](OCc1ccccc1)[C@H](C)/C=N/O[C@H](C)c1cn([C@H](CO)Cc2ccccc2)nn1,0,6.1,-,0,0,0
COCCn1nnnc1C(C)N(CCCO)Cc1cc2cc(C)cc(C)c2[nH]c1=O (stereo not drawn),0,0,0,0,-,-
COc1ccc(/C=C/C(=O)Nc2ncc(Cc3ccccc3)s2)cc1,0,0,0,0,-,-
COc1cc(OC)cc(-c2noc(C3CCN(S(=O)(=O)c4ccc(Cl)cc4)CC3)n2)c1,0,5.2,0,0,0,0
O=C(Nc1cccc(S(=O)(=O)NCc2ccco2)c1)c1cc(F)c(F)c(F)c1F,0,4.9,0,0,0,0
COc1cc(OC)cc(C(=O)Nc2ccc(N3CCN(C)CC3)cc2)c1,0,0,0,0,-,-
CCOC(=O)c1c(NC(=O)CSc2nnc(CNC(=O)c3ccc(OC)cc3)n2-c2ccc([N+](=O)[O-])cc2)sc2c1CCCCC2,0,5.9,0,0,0,0
COc1ccccc1C(=O)Nc1nnc(-c2ccc(Cl)cc2)o1,0,5.5,0,0,0,0
